The AC50 is the midpoint of the concentration-response curve, whichever way the signal moves.

Molecules are shown by their SMILES. Active and inactive are the calls of the source. The calls were made as follows: active = hit-call score of the fitted dose curve at least 0.9, where 1 is the maximum; inactive = score below 0.9. Peptide text beside a SMILES is read from it.

40 compounds from PubChem BioAssay (EPA / NIEHS) can be followed below.

A short description of the test: ATG_TA_CIS: Attagene CIS-FACTORIAL HepG2 Assay for human TA Basal Promoter (AID 2282964). The following applies: HepG2 Attagene CIS-factorial TA basal promoter reporter; actives raise or lower the signal. On the procedure:
ATG_CIS is a cell-based, multiplexed-readout assay that uses HepG2, a human liver cell line, with measurements taken at 24 hours after chemical dosing in a 24-well plate.ATG_TA_CIS is one of 52 assay component(s) measured or calculated from the ATG_CIS assay. It is designed to make measurements of mRNA induction, a form of inducible reporter, as detected with fluorescence intensity signals by Reverse transcription polymerase chain reaction (RT-PCR) and Capillary electrophoresis technology.Data from the assay component ATG_TA_CIS was analyzed into 1 assay endpoint. This assay endpoint, ATG_TA_CIS, was analyzed with bidirectional fitting relative to DMSO as the negative control and baseline of activity. Using a type of inducible reporter, measures of mRNA for gain or loss-of-signal activity can be used to understand the background control at the transcription factor-level as they relate to the gene . Furthermore, this assay endpoint can be referred to as a secondary readout, because this assay has produced multiple assay endpoints where this one serves a background control function. To generalize the intended target to other relatable targets, this assay endpoint is annotated to the background measurement intended target family, where the subfamily is internal marker.
Human liver HepG2 cells are transiently transfected with multiple reporter transcription units (MRTUs) in 6-well plates using FuGene 6 reagent (Roche; 3 ml FuGene/1 mg DNA). The MRTU constructs are regulated by a cis-regulating element (promoter). […] A major difference between the CIS and TRANS system is that in CIS activities of endogenous TFs are measured, whereas the TRANS assay evaluates changes in activities of exogenous, chimeric NR-Gal4 proteins. […] At the end of 24 hour incubation, total RNA was isolated using TriZol reagent (Invitrogen). The isolated RNA is then reverse-transcribed using oligo(dT) primer and Mo-MLV reverse transcriptase (Invitrogen) with DNAse I (Ambion) treatment for 30 min. The one-tenth of the produced cDNA was amplified by PCR using Taq DNA polymerase (Invitrogen) and two reporter sequence-specific primers. The PCR products were fluorescently labeled by primer extension with 6-arboxyfluorescein (6-FAM) 5'-labeled reporter sequence-specific primer (2 min at 95 C, 20 s at 68 C and 10 min at 72 C) and these products were digested with 5U of HpaI (New England Biolabs) for 2h at 37 C. The fragments were purified using Qiaquick PCR columns (Qiagen), analyzed on an ABI 3130xL genetic analyzer (Applied Biosystems) with peak positions identified by using a set of X-rhodamine (ROX)-labeled MapMarker1000 molecular weight standards (BioVentures). The raw capillary electrophoresis data was processed using Attagraph software (Attagene).
On to `CC1(C)CCC[C@]2(C)[C@H]3CC(=O)O[C@]3(C)CC[C@@H]12`, for which the compound was called inactive. Turning to `CCCCCCO`, the compound was classed as inactive. Consider `c1ccc2sc(SSN3CCOCC3)nc2c1`, for which the compound was classed as inactive. On the same count and under the same terms, with `O=C(OCCc1ccccc1)c1ccccc1` the entry was “inactive”; with `COc1ccc(C(=O)/C(Br)=C\C(=O)O)cc1`, “inactive”. Same read-out and setting: with `O=C(O)C(F)(F)C(F)(F)C(F)(F)C(F)(F)C(=O)O` the entry was “inactive”; with `COC(=O)[C@H](Cc1ccccc1)NC(=O)[C@@H](N)CC(=O)O` (H-Asp-Phe-OMe), “inactive”. With `Nc1ccc(C(=O)OCCCOC(=O)c2ccc(N)cc2)cc1`, the AC50 was 63.7 µM (active).

In the case of `O=C(O[C@@H]1Cc2c(O)cc(O)cc2O[C@@H]1c1cc(O)c(O)c(O)c1)c1cc(O)c(O)c(O)c1`, the compound was classed as inactive.

As to `CCCCNS(=O)(=O)c1ccc(C)cc1`, the result was inactive. As to `COC(C=C(C)CCC=C(C)C)OC`, the outcome was inactive.

On to `C=C(C)C1CC=C(C)C(OC(C)=O)C1` (stereo not given), for which the compound was called inactive. `CCOC(=O)OC(=O)OCC`: the compound was classed as inactive. As to `CC(c1cc(C(C)(C)C)cc(C(C)(C)C)c1O)c1cc(C(C)(C)C)cc(C(C)(C)C)c1O`, the compound was called inactive.

In the case of `O=C1CCCCCCCCCCC1`, the result was inactive.

Turning to `C/C=C/C=C/CCCCCCCO`, the AC50 is 100 µM (active).

Turning to `CCCCOCCOC(=O)COc1ccc(Cl)cc1Cl`, the call was inactive. The same measure, in the same setting: for `CCCCC1C(=O)N(c2ccccc2)N(c2ccccc2)C1=O` the value was “inactive”; for `CCCCCCCC(=O)OCC(COC(=O)CCCCCCC)OC(=O)CCCCCCC`, “inactive”. On to `O=C1CCCCCCCCCCCN1`, for which the outcome was inactive. For `Cc1c(Cl)cccc1Cl`, the outcome was inactive. Still for that read-out and setting: for `CC1=CC(C)C(C=O)CC1` (stereo not given) the value was “inactive”; for `CCC(C)N` (stereo not given), “inactive”; for `C=CC(=O)OCCCCCCOC(=O)C=C`, “inactive”. Same read-out and setting: with `CC1(C)CC(O)CC(C)(C)N1[O]` the entry was “inactive”; with `CCOC(=O)C1=NN(c2ccc(Cl)cc2Cl)C(C)(C(=O)OCC)C1` (stereo not given), “inactive”. Turning to `O=C(O)C1CCC(C(=O)O)CC1` (stereo not given), the result was inactive. Turning to `CCCCC1CCC(=O)O1` (stereo not given), the result was inactive. On the same count and under the same terms, for `CCCC=C(C=O)CC` the value was “inactive”; for `CCCCOC(=O)CCC(C)=O`, “inactive”; for `CCC(=O)C1CC(C(C)C)CC=C1C` (stereo not given), “inactive”. On the same count and under the same terms, for `CC(CC(C)C)=NO` the value was “inactive”; for `CC1C(C)(C)C2=C(C(=O)CCC2)C1(C)C` (stereo not given), “inactive”; for `CC(=O)C(C)C`, “inactive”. Regarding `[Cl][Eu]([Cl])[Cl]`, the outcome was inactive. The same measure, in the same setting: for `C1CNCCN1` the value was “inactive”; for `CC(=O)OCC=C(C)C`, “inactive”; for `O=C1CCCN1C1CCCCC1`, “inactive”.

Consider `CCN1CCCC1=O`, for which the compound was classed as inactive. Still for that read-out and setting: with `Cn1cccc1` the entry was “inactive”.
